From PubChem BioAssay (NCI)
Compounds without any hit were thinned out: in the full panel of roughly 83,000, 20% have a hit.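 Growth was measured after 48 h exposure to one concentration of compound in 96-well plates. Values under 10 count as active.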 Unmarked numbers belong to inactive results. Calls of active or inactive are those of the source.

Test system: EKVX NSCLC
Assay: NCI-60 one-dose screen, 48 h (100 = growth as untreated, 0 = no growth, -100 = all killed)
Details: 10 µM unless noted
Protocol: Growth inhibition of the EKVX human Non-Small Cell Lung tumor cell line is measured as a screen for anti-cancer activity. Cells are grown in 96 well plates and exposed to the test compound for 48 hours. Compounds are tested at a single concentration, which is 10^-5 M for most compounds. The reported endpoint is percent growth (GI% or GIPRCNT), where numbers from 0 - 100% represent growth inhibition, and numbers from -100% - 0 represent cell death. For example, a value of 40 represents 60% growth inhibition. A value of 0 means no net growth occurred over the course of the experiment. A value of -40 indicates 40% of cells at the beginning of the experiment died by the end of the experiment. A value of -100 means all cells are dead at the end of the experiment.
NCI-60 Human Tumor Cell Lines Screen was performed using the standard one-dose NCI protocol, which is described in more detail at https://dtp.cancer.gov/discovery_development/nci-60/default.htm.
Compounds with GIPRCNT values below 10 were considered active. Activity score was based on GIPRCNT using the following formula: […]
Score is 0 for GIPRCNT values of 100 or above, 50 for GIPRCNT values of 0, and 100 for GIPRCNT values of -100.

Compound | growth
Cc1csc(Nc2nc(-c3cccc(Br)c3)nc(C(Cl)(Cl)Cl)n2)n1 | 22.8%
O=C1NC(c2ccc(Cl)c(Cl)c2)=C/C1=C\c1ccccc1 | 70.8%
Cc1nn(-c2ccc(Cl)cc2)c(=O)n1CCn1cnc2ccccc21 | 102%
O=S(=O)(NCCNc1cc(-c2cn(-c3ccccc3)nc2-c2cccc(O)c2)ccn1)c1ccc(Cl)cc1 | 52.1%
N#C/C(=C\c1ccc(-c2cccc(C(F)(F)F)c2)o1)c1nc(-c2ccco2)cs1 | 43%
Cc1ccc2[nH]cc(-c3nc(-c4cn(C)c5ncccc45)cs3)c2c1 | 59.5%
CC(=O)OC(C)COc1ccc(-c2ccccc2)cc1 (stereo not given) | 101%
N#CCCCCCn1c2ccccc2c2c3c(c4c5ccccc5n(CCCCCC#N)c4c21)C(=O)N(O)C3=O | 95%
N#CC1=C(N)Oc2ccc3ccccc3c2C1c1ccccc1Cl (stereo not given) | 42.5%
C=C(C)[C@@H]1CC[C@]2(C(=O)O)CC[C@]3(C)[C@H](CC[C@@H]4[C@@]5(C)C/C(=C/c6ccc(OC)cc6)C(=O)C(C)(C)[C@@H]5CC[C@]43C)[C@@H]12 | 9.53% (active)
Cc1ccc(Sc2sc(-c3ccccc3)nc2[P+](c2ccccc2)(c2ccccc2)c2ccccc2)cc1 | 5.57% (active)
COc1ccc(/C=C/C(=O)c2ccc([N+](=O)[O-])cc2)cc1 | 128%
c1ccc2c(-c3nc(-c4c[nH]c5ncccc45)cs3)c[nH]c2c1 | 80.5%
Clc1ccc(Cn2cc(-c3nc4ccc(Br)nc4n3Cc3ccc(Cl)cc3)c3cccnc32)cc1 | 77.8%
Fc1ccc(NCc2nnc(-c3ccc(Cl)cc3)o2)cc1 | 77%
COc1cc2c(cc1-c1c(C)noc1C)ncc1nc(C3CCC(F)(F)CC3)n([C@@H](C)COC(F)F)c12 | 43.4%
c1cnc2[nH]cc(-c3csc(-c4cn(CCCN5CCCCC5)c5ccccc45)n3)c2c1 | 65.8%
CN1CCN(c2nc(-c3csc(-c4cccs4)n3)cc3ccccc23)CC1 | 68.3%
COc1ccc2c3c(c4ccccc4cc13)C(=O)N(CCN(C)CCN)C2=O | -48% (active)
COc1ccc(C2(Cl)c3ccccc3N(c3ccccc3)c3ccccc32)cc1 | 0.119% (active)

Compound | growth
CCC(c1ccc(OC)cc1)C(CC)c1ccc(O)c(CN2CCCCC2)c1 (stereo not given) | 64.6%
N=c1c(S(=O)(=O)c2ccccc2)cc2c(=O)n3ccccc3nc2n1C1CCCC1 | 78.1%
Brc1cnc2[nH]cc(-c3nnc(-c4ccccc4)o3)c2c1 | 31.4%
COc1cccc2c1C(=O)c1c(O)c3c(c(O)c1C2=O)C[C@@](O)(C(=O)CO)C[C@@H]3OC1C[C@H](N)[C@H](O)[C@H](C)O1 (stereo not given in full) | 1.39% (active)
Nc1c(C(=O)Nc2c(Cl)cccc2Cl)sc2nc3c(cc12)CCCC3 | 102%
N#C/C(=C\c1ccc(-c2ccc(Br)cc2)o1)c1nc(-c2cccs2)cs1 | 79.6%
COc1ccc(C2c3ccccc3NC(=O)N2C2CCN(C)CC2)c(OC)c1 (stereo not given) | 87%
CC1(C)C(=O)/C(=C\c2ccco2)C[C@]2(C)[C@H]3CC[C@@H]4[C@@H](C(=O)/C=C/c5ccco5)CC[C@@]4(C)[C@]3(C)CC[C@@H]12 | 105%
Cc1nc([P+](c2ccccc2)(c2ccccc2)c2ccccc2)c(Sc2sc(-c3ccccc3)nc2[P+](c2ccccc2)(c2ccccc2)c2ccccc2)o1 | 14.8%
C=C(C)[C@@H]1CC[C@]2(C)[C@H](CC=C3[C@@H]4CC(C)(C)CC[C@]4(C=O)CC[C@]32C)[C@@]1(C)CCCN | 94.5%
Nc1c(C(=O)Nc2cccc3ccccc23)sc2nc3c(cc12)CCCC3 | 66.4%
O=C(/C=C/c1cccc2ccccc12)Nc1ncc(Cc2ccccc2)s1 | 20.3%
COc1ccc(-c2cc(-c3cccs3)n(N=O)c(=O)c2C#N)cc1 | 115%
COc1cccc(-c2nn(-c3ccccc3)cc2-c2ccnc(NCCCN)c2)c1 | 66.7%
Cn1cc(-c2csc(-c3cn(CCN)c4ccccc34)n2)c2cccnc21 | 50.4%
CC1(C)CC[C@]2(C(=O)NCCNCCN)CC[C@]3(C)C(=CC[C@@H]4[C@@]5(C)CCC(=O)C(C)(C)[C@@H]5CC[C@]43C)[C@@H]2C1 | 94.8%
CCCCC[C@H]1C/C=C2/C(=O)C=C[C@@H]2C/C=C\CCCC(=O)O[C@@H](CCCCC)C/C=C2/C(=O)C=C[C@@H]2C/C=C\CCCC(=O)O1 | -68.3% (active)
CC1=NN(c2ccc(S(=O)(=O)O)cc2Cl)C(=O)C1 | 101%
Cc1ccc(C)c2c1CCC2C(C)C (stereo not given) | 102%
COc1ccc2[nH]c(-c3ccc(Cl)cc3)cc(=O)c2c1 | 95.2%
